High-throughput results deposited in PubChem BioAssay by National Center for Advancing Translational Sciences (NCATS).
Rows were chosen to be rich in hits. Some 18% of all compounds tested hit in one or more screens of this group.
DT40 TDP1 no CPT = qHTS for Inhibitors of human tyrosyl-DNA phosphodiesterase 1 (TDP1): qHTS in cells in absence of CPT; hit rate 15% among 420,000; DT40 Tdp1-/- hTDP1 cells, no CPT, ATP luminescence, 48 h; Potency, µM (series often up to 46.2 µM), inactives show top-dose activity change, negative = growth inhibition, actives largely listed as inhibitors; note: potency is the fitted concentration of half-maximal effect; % is set by controls: 0 for no effect and ±100 for the full control effect; nearly all actives have a fitted effect of over 55% in size
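Compound effects on proliferation are scored in DT40 Tdp1-/-;hTDP1 cells in the absence of CPT. ATP levels (CellTiter-Glo luminescence) are recorded after a ≥48 hr, 37 °C incubation.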
IL-1B inflam inh = qHTS for Inhibitors of Inflammasome Signaling: IL-1-beta AlphaLISA Primary Screen. THP-1 LPS/ATP IL-1B secretion, AlphaLISA, 16 h; active compounds read low. AID 743279, 2014. hit rate 4.7% among 360,000. activity change, % at 57.5 µM; in the data active = activity change below about -50%; inconclusive = mostly about -30% to -49%; note: % is set by controls: 0 for no effect and ±100 for the full control effect
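Secreted IL-1B measured by AlphaLISA bead assay after 16 h compound exposure of THP-1 cells; compounds (final up to 57.5 uM) added 1 h before LPS (250 ng/mL) and ATP (1.25 mM) stimulation; lower signal means less secretion.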
TDP1 inh = qHTS Assay for Inhibitors of Tyrosyl-DNA Phosphodiesterase (TDP1). Tyrosyl-DNA phosphodiesterase 1 (Homo sapiens), Q9NUW8. recombinant TDP1, AlphaScreen DNA substrate cleavage. Potency, µM (top dose mostly 130 µM), for inactives: at the highest dose activity change, negative = inhibition, hits mostly inhibitors. hit rate 0.28% among 350,000; note: potency is the fitted concentration of half-maximal effect; % is set by controls: 0 for no effect and ±100 for the full control effect; nearly all actives have a fitted effect of over 40% in size
Target sequence (Q9NUW8 whole entry, looked up): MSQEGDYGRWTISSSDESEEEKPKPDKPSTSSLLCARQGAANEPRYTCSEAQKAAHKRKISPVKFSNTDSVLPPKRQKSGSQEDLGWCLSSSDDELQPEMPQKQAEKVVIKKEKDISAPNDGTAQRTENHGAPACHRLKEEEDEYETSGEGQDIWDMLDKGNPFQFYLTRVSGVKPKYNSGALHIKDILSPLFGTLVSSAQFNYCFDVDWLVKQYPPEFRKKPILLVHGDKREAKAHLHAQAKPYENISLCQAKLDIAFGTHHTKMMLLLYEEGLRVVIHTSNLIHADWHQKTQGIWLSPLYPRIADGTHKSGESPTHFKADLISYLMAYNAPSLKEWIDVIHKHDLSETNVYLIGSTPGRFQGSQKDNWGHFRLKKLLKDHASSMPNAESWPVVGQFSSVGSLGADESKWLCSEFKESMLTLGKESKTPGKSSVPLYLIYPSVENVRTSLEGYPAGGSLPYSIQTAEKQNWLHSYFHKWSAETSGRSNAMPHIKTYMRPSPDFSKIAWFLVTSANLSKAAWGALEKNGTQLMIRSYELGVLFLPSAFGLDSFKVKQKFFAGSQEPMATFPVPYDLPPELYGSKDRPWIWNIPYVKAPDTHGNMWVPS
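Here, a 5' biotin and 3' phosphotyrosine-FITC DNA oligonucleotide reports Tdp1 activity: intact substrate bridges AlphaScreen beads, while cleavage leaves a 3' phosphate and drops signal. All incubations at room temperature.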
TDP1 cell CPT = qHTS for Inhibitors of human tyrosyl-DNA phosphodiesterase 1 (TDP1): qHTS in cells in presence of CPT. hit rate 12% among 420,000. AID 686979, 2013. chicken DT40 Tdp1-/-;hTDP1 cells + 20 nM CPT, ATP luminescence, 48 h. Potency, µM (doses to about 46.2 µM), without a hit: at the top dose activity change, negative = growth inhibition, usual class: inhibitors; note: potency is the fitted concentration of half-maximal effect; % is set by controls: 0 for no effect and ±100 for the full control effect; nearly all actives have a fitted effect of over 55% in size
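Cell growth measured by CellTiter-Glo luminescence after a minimum 48 h, 37 C compound exposure with 20 nM CPT in Tdp1-knockout DT40 cells stably expressing hTDP1, seeded 400/well; qHTS titration format.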
HepG2 viability = qHTS for Inhibitors of TGF-b: Cytotox Counterscreen | AID 588856, 2011 | hit rate 0.76% among 410,000 | HepG2 CAGA-GFP viability, ATP luminescence, 18 h | Potency, µM (doses to about 46.1 µM), for the others: top-dose activity change, negative = cytotoxicity, usual class: cytotoxic; note: potency is the fitted concentration of half-maximal effect
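HepG2 CAGA-GFP cells (1000/well, DMEM with 1% FBS) received compound, then TGF-beta at 500 pg/mL final, and were incubated 18 hours at 37 degrees C. Viability was read by CellTiter-Glo luminescence. Media-only wells were set as complete cell-killing and DMSO as no toxicity.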
TGFb inhibitor = qHTS for Inhibitors of TGF-b; HepG2 CAGA-GFP TGF-b/SMAD3 reporter, GFP fluorescence, 18 h; TGF-beta stimulated, 500 pg/mL final; Potency, µM (doses to about 46.1 µM), inactives show at the top dose activity, negative = inhibition, most hits filed as inhibitors; hit rate 1.2% among 410,000; AID 588855, 2011; note: potency is the fitted concentration of half-maximal effect; % is set by controls: 0 for no effect and ±100 for the full control effect; nearly all actives have a fitted effect of over 65% in size
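HEPG2 CAGA-GFP cells (1000/well, DMEM with 1% FBS) were pre-incubated 2 h at 37 degrees C, given compound by pin tool, then stimulated with TGF-beta at 500 pg/mL final for 18 h before per-cell GFP fluorescence imaging.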
* marks the source's active call; other numbers are inactive results; ? = inconclusive; · = no result shown; [ ] = remark or other dose. Unless noted, calls come from the whole dose curve; as a rule, active = well fitted curve in the direction sought with a large enough effect; inconclusive = small, poorly fitted or top-dose-only effect, or another doubt; inactive = no such curve, though single readings can be large; an effect the other way counts as inactive or inconclusive.

SMILES | DT40 TDP1 no CPT | IL-1B inflam inh | TDP1 inh | TDP1 cell CPT | HepG2 viability | TGFb inhibitor
COc1cc(NC(=O)CCc2nnc3ccc(N4CCC5(CC4)OCCO5)nn23)cc(OC)c1 | 1.1% | ? | 2.8% | -12.9% | -19.1% | -1.1%
Cc1ccc(C)c(Cn2c3ccccc3c3cnn(CC(=O)NCCC4=CCCCC4)c(=O)c32)c1 | -10.2% | · | -5.1% | -4.7% | 4.3% | -0.9%
Cc1ccc(-n2ncc(C(=O)Nc3ccc4c(c3)OCO4)c2C2CCN(C(=O)OC(C)(C)C)CC2)c(C)c1 | 29.1µM* | · | 10.6% | ? | -1.0% | ?
CCN=C1S/C(=C\c2cn(C(C)=O)nc2-c2ccccc2)C(=O)N1CC | ? | -3.7 | 2.2% | 16.4µM* | 2.5% | -2.7%
Cc1ccc(N2C(=O)CC(C)CC2=O)cc1 | 4.0% | 20.8 | · | 5.1% | 14.9% | 12.0%
COc1ccc(N2CCN(Cc3nc(-c4ccc(C)cc4)no3)CC2)cc1 | 23.1µM* | · | · | ? | -2.3% | -11.5%
CC(C)NC(=O)Nc1cccc2c1O[C@H](CN(C)S(=O)(=O)c1ccc(F)cc1)[C@@H](C)CN([C@H](C)CO)C2=O | -28.2% | -4.6 | 0.9% | 16.4µM* | -1.0% | 6.3%
CC1CN(S(=O)(=O)c2cccc(C(=O)OC/C(O)=C(\C#N)c3nc4ccccc4[nH]3)c2)CC(C)O1 (configuration not stated) | ? | 4.5 | 5.4% | ? | -47.6% | ?
COc1ccc(/C(C)=N/NC(=O)CNC(=O)COc2ccccc2)c(OC)c1 | 1.8% | -4.2 | 1.2% | -3.8% | -11.8% | -10.5%
CC(=O)C1CCC2C3CCC4CC(=O)CCC4(C)C3C=CC12C (configuration not stated) | 14.6µM* | 11.1 | · | -16.2% | -2.6% | -3.9%
O=C(Cc1ccc(Cl)cc1Cl)Nc1cccc(S(=O)(=O)Nc2ccccc2F)c1 | 23.1µM* | -101.6* | 2.7% | 14.6µM* | -15.5% | -24.2%
O=C(COc1ccc2ccc(=O)oc2c1)N1CCN(c2ccc(F)cc2)CC1 | 23.1µM* | -15.4 | 2.6% | ? | -11.5% | 5.1%
N=C(N)SCP(=O)(c1ccccc1)c1ccccc1 | 18.4µM* | -85.3* | 4.2% | 20.6µM* | -35.6% | 1.8%
Cc1cc(C)c2c(N)c(C(=O)Nc3ccccc3Br)sc2n1 | -17.0% | -2.8 | · | -29.0% | -36.6% | -28.4%
Cc1ccc(S(=O)(=O)N2CCN(C(=O)CCc3c[nH]c4ccccc34)CC2)c(C)c1 | ? | -16.7 | 4.6% | ? | -0.3% | ?
CCN1CCC(N[C@H]2C[C@@H](C(=O)NC)N(Cc3cccc4ccccc34)C2)CC1 | ? | · | · | -7.7%[9.04 µM] | · | ·
Fc1ccc(Nc2nc(-c3cccc(Cl)c3)c3c(n2)-c2ccccc2OC3)cc1 | ? | · | 8.6% | -10.7% | -11.9% | -0.1%
Cc1ccc(NC(=S)N2CCSC2c2cccs2)cc1 (configuration not stated) | -22.7% | -82.4* | 7.9% | ? | -3.6% | -6.8%
CCCCCn1c(CCNC(=O)c2cccc(C)c2)nc2ccccc21 | 18.4µM* | · | 8.8% | 20.6µM* | -34.5% | ?
Cc1cc(C)c(NC(=O)Nc2ccc3c(c2)OCO3)c(C)c1 | ? | -3.2 | 1.1%[56.1 µM] | 11.6µM* | -0.5% | 0.0%
COc1ccc(S(=O)(=O)N(CC(=O)Nc2ccc3c(c2)OCO3)c2ccccc2OC)cc1 | 14.6µM* | -9.1 | 6.3% | 20.6µM* | -1.5% | -7.8%
COc1ccc(-c2noc(-c3ccc(NC4CCCCC4)c([N+](=O)[O-])c3)n2)cc1OC | ? | · | 11.4% | 20.6µM* | 1.4% | 9.2%
COC(=O)[C@]12CCCCC=C1N(Cc1ccc(Cl)cc1Cl)C(=O)[C@H](CC(=O)N1CCN(C(=O)c3ccco3)CC1)C2 | ? | -17.0 | · | ? | · | ·
Cc1ccc(CNC(=O)c2cc(S(=O)(=O)N3CCCCC3)ccc2N2CCOCC2)cc1 | 18.4µM* | -9.0 | 1.1% | ? | -2.0% | -5.6%
COc1ccc(CCC(=O)Nc2nnc(C)s2)cc1 | -20.0% | · | · | ? | -5.2% | 7.5%
SMILES | DT40 TDP1 no CPT | IL-1B inflam inh | TDP1 inh | TDP1 cell CPT | HepG2 viability | TGFb inhibitor
Cc1ccc(Nc2nc(N)c([N+](=O)[O-])c(N3CCOCC3)n2)cc1 | -25.1% | -6.6 | -2.6% | -25.4% | -2.8% | -14.7%
COc1cc2c(cc1OC)C(C)N(C(=O)c1cc3c(s1)-c1ccccc1OC3)CC2 (configuration not stated) | 20.6µM* | -16.1 | 2.6% | ? | -29.1% | 11.2µM*
Cc1cc(C(=O)N/N=C/c2cccnc2)c(C)o1 | -15.8% | 6.6 | 7.4% | -6.6% | 0.0% | 25.9%
CCN(CC)S(=O)(=O)c1ccc(SCC(=O)c2c(N)n(C3CC3)c(=O)[nH]c2=O)nc1 | 20.6µM* | 35.2 | · | ? | -22.5% | -0.1%
CCc1ccccc1NC(=O)Cn1nnc(C(=O)OC)c1C(=O)OC | 37.9% | · | -4.3%[12.3 µM] | 22.0% | -0.1% | -26.4%
COc1c(Cl)cc(Cl)cc1/C=C/C(=O)c1ccc(NC(=O)c2cccs2)cc1 | 2.59µM* | -103.9* | 2.7% | 2.31µM* | -98.5% | ?
COc1cc(NCCCCCCN)c2ncccc2c1OC | ? | 24.1 | · | ? | -6.8% | 0.0%
O=C1/C(=C/c2ccc(O)c(O)c2)SC(=S)N1Nc1ccccc1 | ? | -62.4* | 8.1% | ? | -38.6% | ?
COc1ccc([N+](=O)[O-])cc1NC(=O)C(C)NNC(=O)c1cccc([N+](=O)[O-])c1 (configuration not stated) | ? | 6.6 | 2.2% | -28.7% | -12.6% | 3.1%
COc1ccc(C2C(O)C(c3c[nH]c4ccccc34)=NN2C(=O)CCl)cc1 (configuration not stated) | 0.581µM* | -99.4* | 9.0% | 0.326µM* | 3.98µM* | 2.24µM*
CN(C)c1ccc(O)c2c1CC1CC3C(N(C)C)C(=O)C(C(N)=O)=C(O)[C@@]3(O)C(=O)C1=C2O (some centres not stated) | 1.84µM* | -4.1 | · | 2.06µM* | -0.2% | 3.1%
CN(C(=O)COC(=O)C1CCN(S(=O)(=O)c2ccc3c(c2)OCCO3)CC1)C1CCS(=O)(=O)C1 (configuration not stated) | -14.3% | 11.2 | · | 1.1% | 4.1% | -30.2%
CC(C)CC(C(=O)NCCc1ccccc1)N1Cc2ccccc2C1=O (configuration not stated) | 20.6µM* | · | 5.0% | ? | -17.4% | ?
COCc1c(C(=O)OCC(=O)c2c(N)n(CC(C)C)c(=O)n(C)c2=O)oc2ccccc12 | 20.6µM* | 3.3 | 6.3% | 18.4µM* | -18.0% | ?
Brc1ccc(CN2CCc3nc(N4CCN(c5ncccn5)CC4)ncc3C2)cc1 | ? | · | 3.8% | ? | -24.6% | -23.5%
